Results as given in PubChem BioAssay (EPA / NIEHS).
Calls of active or inactive are those of the source. Rule for the calls: active = hit-call score of the fitted dose curve at least 0.9, where 1 is the maximum; inactive = score below 0.9.

How the values were obtained:
Details in all cases: mRNA level, 48 h; actives raise or lower the signal
[1] = read-out: Insulin-like growth factor-binding protein 1 (IGFBP1), IGFBP1 (gene 3484); assay: LTEA_HepaRG_IGFBP1: Life Technologies and Expression Analysis (LTEA) Assay for Insulin-like growth factor-binding protein 1 (IGFBP1) using HepaRG (AID 2283508)
How it was run: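 Read-out is qRT-PCR transcript level normalized to three housekeeping genes, fitted in both directions against 0.5% DMSO. Differentiated HepaRG cells received eight half-log concentrations (top 100 uM) in duplicate for 48 h in serum-free induction medium.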

[2] = read-out: Interleukin 6 (IL6), IL6 (gene 3569); assay: LTEA_HepaRG_IL6: Life Technologies and Expression Analysis (LTEA) Assay for Interleukin 6 (IL6) using HepaRG (AID 2283509)
How it was run: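 Changes in IL6 mRNA, up or down relative to 0.5% DMSO controls, were derived from concentration-response curves in human HepaRG cells treated for 48 h at up to 100 uM, with ACTB, GAPDH and POLR2A as normalizers.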

[3] = read-out: Interleukin 6 Receptor (IL6R), IL6R (gene 3570); assay: LTEA_HepaRG_IL6R: Life Technologies and Expression Analysis (LTEA) Assay for Interleukin 6 Receptor (IL6R) using HepaRG (AID 2283510)
How it was run: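 In this HepaRG screen, test chemicals act on cells for 48 h at up to 100 uM (eight half-log points, duplicate wells). IL6R expression is quantified by qRT-PCR after normalization to ACTB, GAPDH and POLR2A, with DMSO as baseline.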

[4] = read-out: Potassium channel subfamily K member 1 (KCNK1), KCNK1 (gene 3775); assay: LTEA_HepaRG_KCNK1: Life Technologies and Expression Analysis (LTEA) Assay for Potassium channel subfamily K member 1 (KCNK1) using HepaRG (AID 2283511)
How it was run: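 Human HepaRG cultures receive test chemicals for 48 h in 0.5% DMSO, top concentration 100 uM with half-log dilutions. Induction or suppression of KCNK1 mRNA relative to DMSO is derived by bidirectional fitting of qRT-PCR data.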

[5] = read-out: Keratin 19 (KRT19), KRT19 (gene 3880); assay: LTEA_HepaRG_KRT19: Life Technologies and Expression Analysis (LTEA) Assay for Keratin 19 (KRT19) using HepaRG (AID 2283512)
How it was run: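 KRT19 transcript measured by TaqMan qRT-PCR, referenced to three housekeeping genes, after HepaRG cells received test chemicals for 48 h. Eight half-log concentrations, top 100 uM, 0.5% DMSO vehicle; increases and decreases both fitted.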

[6] = read-out: JUN Transcription Factor, JUN (gene 3725); assay: LTEA_HepaRG_JUN: Life Technologies and Expression Analysis (LTEA) Assay for JUN Transcription Factor using HepaRG (AID 2283513)
How it was run: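 Gene-expression endpoint: JUN mRNA (qRT-PCR, normalized to three reference genes) in HepaRG cultures treated 48 h with chemicals, duplicate wells, 100 uM maximum with half-log dilutions; bidirectional fitting relative to 0.5% DMSO.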

[7] = read-out: Lipase C (LIPC), LIPC (gene 3990); assay: LTEA_HepaRG_LIPC: Life Technologies and Expression Analysis (LTEA) Assay for Lipase C (LIPC) using HepaRG (AID 2283514)
How it was run: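 In this multiplexed gene-expression screen, human HepaRG cultures received test chemicals for 48 h across eight concentrations with 100 uM highest, in duplicate. Values reflect LIPC mRNA induction or suppression versus DMSO vehicle, from normalized qRT-PCR.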

[8] = read-out: MicroRNA 122 (MIR122), gene 406906; assay: LTEA_HepaRG_MIR122: Life Technologies and Expression Analysis (LTEA) Assay for MicroRNA 122 (MIR122) using HepaRG (AID 2283516); note: the transcript read is the microRNA miR-122
How it was run: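 Changes in transcript abundance, up or down relative to 0.5% DMSO vehicle, were scored after 48 h chemical treatment of HepaRG cells (maximum 100 uM). Quantification used TaqMan qRT-PCR normalized to housekeeping genes.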

[9] = read-out: matrix metalloproteinase-10 (MMP10), MMP10 (gene 4319); assay: LTEA_HepaRG_MMP10: Life Technologies and Expression Analysis (LTEA) Assay for matrix metalloproteinase-10 (MMP10) using HepaRG (AID 2283517)
How it was run: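 In differentiated HepaRG cultures kept in 0.5% DMSO, test chemicals act for 48 h over an eight-point range with a top dose of 100 uM. Expression is then quantified by TaqMan RT-PCR against ACTB, GAPDH and POLR2A.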

[10] = read-out: MYC, MYC (gene 4609); assay: LTEA_HepaRG_MYC: Life Technologies and Expression Analysis (LTEA) Assay for MYC using HepaRG (AID 2283518)
How it was run: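 MYC transcript changes, up or down relative to 0.5% DMSO, from TaqMan qRT-PCR normalized to three housekeeping genes. Human HepaRG cultures received chemicals for 48 h at eight half-log concentrations up to 100 uM, in duplicate.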

[11] = read-out: matrix metalloproteinase-3 (MMP3), MMP3 (gene 4314); assay: LTEA_HepaRG_MMP3: Life Technologies and Expression Analysis (LTEA) Assay for matrix metalloproteinase-3 (MMP3) using HepaRG (AID 2283519)
How it was run: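 Human liver HepaRG cultures received chemicals (top concentration 100 uM, 0.5% DMSO) for 48 h in duplicate. MMP3 mRNA induction or loss was then assessed via TaqMan qRT-PCR with housekeeping-gene normalisation.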

[12] = read-out: Paternally Expressed 10 (PEG10), PEG10 (gene 23089); assay: LTEA_HepaRG_PEG10: Life Technologies and Expression Analysis (LTEA) Assay for Paternally Expressed 10 (PEG10) using HepaRG (AID 2283520)
How it was run: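 After 48 h exposure of differentiated HepaRG cells (0.5% DMSO vehicle, eight concentrations up to 100 uM, duplicates), PEG10 mRNA was measured by TaqMan qRT-PCR. Values were normalised to endogenous control genes and analysed bidirectionally against vehicle.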

[13] = read-out: Protein phosphatase 2A (PPP2R4), PTPA (gene 5524); assay: LTEA_HepaRG_PPP2R4: Life Technologies and Expression Analysis (LTEA) Assay for Protein phosphatase 2A (PPP2R4) using HepaRG (AID 2283522)
How it was run: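 Using HepaRG cultures maintained in 0.5% DMSO, chemicals are tested 48 h at up to 100 uM in duplicate. Induction or suppression of PPP2R4 mRNA, measured by qRT-PCR, is fitted bidirectionally against the vehicle baseline.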

[14] = read-out: Phosphatase and tensin (PTEN), PTEN (gene 5728); assay: LTEA_HepaRG_PTEN: Life Technologies and Expression Analysis (LTEA) Assay for Phosphatase and tensin (PTEN) using HepaRG (AID 2283523)
How it was run: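 Expression of PTEN is quantified in the human liver line HepaRG following two days of dosing (top concentration 100 uM, half-log dilutions, 0.5% DMSO). Values derive from bidirectional curve fitting relative to DMSO controls.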

[15] = read-out: solute carrier (SLC22A1), SLC22A1 (gene 6580); assay: LTEA_HepaRG_SLC22A1: Life Technologies and Expression Analysis (LTEA) Assay for solute carrier (SLC22A1) using HepaRG (AID 2283524)
How it was run: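 Transcript induction or suppression of SLC22A1 in human HepaRG cultures is scored after 48 h chemical treatment, with DMSO (0.5%) as baseline for bidirectional fitting. Concentrations span eight half-log points topping at 100 uM.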

[16] = read-out: Pyruvate Dehydrogenase Kinase 4 (PDK4), PDK4 (gene 5166); assay: LTEA_HepaRG_PDK4: Life Technologies and Expression Analysis (LTEA) Assay for Pyruvate Dehydrogenase Kinase 4 (PDK4) using HepaRG (AID 2283525)
How it was run: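 Eight-point, half-log concentration series (max 100 uM, 0.5% DMSO) applied to differentiated HepaRG cells for 48 h in duplicate. Endpoint: PDK4 mRNA induction or repression by qRT-PCR against DMSO baseline.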

[17] = read-out: NAD(P)H dehydrogenase [quinone] 1 (NQO1), NQO1 (gene 1728); assay: LTEA_HepaRG_NQO1: Life Technologies and Expression Analysis (LTEA) Assay for NAD(P)H dehydrogenase [quinone] 1 (NQO1) using HepaRG (AID 2283526)
How it was run: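 In this assay, gene expression is read by qRT-PCR after 48 h exposure of HepaRG cells to eight concentrations (max 100 uM, half-log) in 0.5% DMSO. Each chemical runs in duplicate, and activity is scored relative to vehicle.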

[18] = read-out: Lipoprotein lipase (LPL), LPL (gene 4023); assay: LTEA_HepaRG_LPL: Life Technologies and Expression Analysis (LTEA) Assay for Lipoprotein lipase (LPL) using HepaRG (AID 2283515)
How it was run: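 Concentration-response testing used half-log steps from 100 uM in 0.5% DMSO on human HepaRG cells, 48 h, duplicate wells. Phenobarbital 1 mM served as induction control; LPL mRNA was normalized to ACTB, GAPDH, POLR2A.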

[19] = read-out: Nuclear factor NF-kappa-B p105 subunit (Homo sapiens) (UniProt P19838); assay: LTEA_HepaRG_NFKB1: Life Technologies and Expression Analysis (LTEA) Assay for Nuclear Factor Kappa B Subunit 1 (NFKB1) using HepaRG (AID 2283521);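 note: TaqMan qRT-PCR transcript normalised to ACTB GAPDH and POLR2A housekeeping genes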
How it was run: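 Differentiated human HepaRG cells in serum-free induction medium with 0.5% DMSO were exposed for 48 h to eight half-log concentrations, top 100 uM, in duplicate. NFKB1 mRNA measured by Fluidigm TaqMan qRT-PCR, normalised to ACTB, GAPDH and POLR2A; bidirectional fit versus DMSO.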

[20] = read-out: Nuclear factor erythroid 2-related factor 2 (Homo sapiens) (UniProt Q16236); assay: LTEA_HepaRG_NFE2L2: Life Technologies and Expression Analysis (LTEA) Assay for Nuclear factor erythroid 2-related factor 2 (NFE2L2) Transcription Factor using HepaRG (AID 2283527);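 note: TaqMan qRT-PCR transcript level normalised to ACTB GAPDH and POLR2A housekeeping genes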
How it was run: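 Human liver HepaRG line treated in duplicate for 48 h with an eight-point series topping at 100 uM. Gene expression of NFE2L2 by qRT-PCR, bidirectionally fitted against the vehicle control.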

Measured: outcome

Chain of Nuclear factor erythroid 2-related factor 2 (Homo sapiens) (Q16236 whole entry, looked up): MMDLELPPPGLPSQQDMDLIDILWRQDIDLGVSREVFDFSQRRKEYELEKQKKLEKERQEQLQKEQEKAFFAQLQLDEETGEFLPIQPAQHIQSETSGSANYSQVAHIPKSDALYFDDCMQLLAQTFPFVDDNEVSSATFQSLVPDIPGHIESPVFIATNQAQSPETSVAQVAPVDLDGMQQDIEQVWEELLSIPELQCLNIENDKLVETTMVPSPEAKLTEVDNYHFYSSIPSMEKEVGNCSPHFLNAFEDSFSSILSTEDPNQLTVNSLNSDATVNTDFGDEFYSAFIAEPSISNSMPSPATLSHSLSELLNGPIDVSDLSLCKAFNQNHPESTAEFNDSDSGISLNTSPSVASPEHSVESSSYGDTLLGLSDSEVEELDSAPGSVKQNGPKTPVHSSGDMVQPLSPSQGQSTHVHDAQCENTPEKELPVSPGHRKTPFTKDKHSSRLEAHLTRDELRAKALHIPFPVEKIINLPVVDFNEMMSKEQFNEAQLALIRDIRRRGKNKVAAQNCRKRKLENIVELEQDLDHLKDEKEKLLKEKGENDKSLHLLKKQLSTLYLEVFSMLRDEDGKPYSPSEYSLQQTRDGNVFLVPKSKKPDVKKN
Chain of Nuclear factor NF-kappa-B p105 subunit (Homo sapiens) (P19838 whole entry, looked up): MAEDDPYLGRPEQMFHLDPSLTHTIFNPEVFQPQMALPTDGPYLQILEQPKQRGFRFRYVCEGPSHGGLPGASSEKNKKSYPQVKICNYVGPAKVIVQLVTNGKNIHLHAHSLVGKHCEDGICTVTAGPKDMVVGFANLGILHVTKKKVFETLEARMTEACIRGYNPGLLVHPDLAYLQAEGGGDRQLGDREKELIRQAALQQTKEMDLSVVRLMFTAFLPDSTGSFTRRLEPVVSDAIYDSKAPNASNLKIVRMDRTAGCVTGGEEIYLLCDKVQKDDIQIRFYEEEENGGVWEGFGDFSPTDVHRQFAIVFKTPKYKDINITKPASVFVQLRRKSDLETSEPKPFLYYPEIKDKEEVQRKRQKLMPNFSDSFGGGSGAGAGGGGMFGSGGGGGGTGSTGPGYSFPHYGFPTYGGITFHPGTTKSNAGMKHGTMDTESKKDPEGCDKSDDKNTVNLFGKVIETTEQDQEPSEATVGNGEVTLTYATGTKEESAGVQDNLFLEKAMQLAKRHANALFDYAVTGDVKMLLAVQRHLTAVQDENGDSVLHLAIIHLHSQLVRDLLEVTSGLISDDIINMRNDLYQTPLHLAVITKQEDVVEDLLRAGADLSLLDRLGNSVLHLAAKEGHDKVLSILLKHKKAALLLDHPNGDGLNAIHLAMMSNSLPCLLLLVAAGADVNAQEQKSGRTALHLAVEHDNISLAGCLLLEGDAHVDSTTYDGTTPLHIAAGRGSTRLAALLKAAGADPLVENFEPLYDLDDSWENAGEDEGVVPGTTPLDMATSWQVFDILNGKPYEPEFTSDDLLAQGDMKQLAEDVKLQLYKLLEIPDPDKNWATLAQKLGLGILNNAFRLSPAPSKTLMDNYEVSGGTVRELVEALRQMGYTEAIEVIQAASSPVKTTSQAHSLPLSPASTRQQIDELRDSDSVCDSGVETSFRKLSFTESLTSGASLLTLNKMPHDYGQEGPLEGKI

CNC(=O)Oc1cccc2c1OC(C)(C)O2
not listed: [18] | [19] | [20]
inactive: all other assays above

CC1(C(=O)Nc2ccc(O)c(Cl)c2Cl)CCCCC1
not listed: [7]
inactive: all other assays above

Cc1ccn2nc(S(=O)(=O)Nc3c(F)cccc3F)nc2n1
not listed: [19]
inactive: all other assays above

CC(C)N(C(=O)SCC(Cl)=C(Cl)Cl)C(C)C
not listed: [18] | [19]
inactive: all other assays above
